Rows were chosen to be rich in hits. Some 8% of all compounds tested hit in one or more screens of this group.
HCV inhibitor = inhibitors of hepatitis C virus infection | Huh7.5.1 HCVcc-Cre infection, luciferase reporter, 44 h | Potency, µM (highest dose often 41.8 µM), for the others: top-dose activity change, negative = inhibition, hits mostly inhibitors | hit rate 3.4% among 340,000; active means well fitted inhibition curve with a large enough effect; inconclusive means small, poorly fitted or top-dose-only effect, or another doubt; inactive means no such curve, though single readings can be large or run the other way; further: potency means the concentration at half of the fitted maximal effect; on the % scale 0 is the no-effect control and ±100 the full control effect
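HCVcc-Cre virus at an moi near 0.5 was added right after compound to cells cultured 4 h from seeding (1,000 cells/well). Luciferase activity was determined 44 h later, 15 min after substrate addition at RT.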
SARS PLpro yeast = SARS-CoV PLP inhibition in yeast; AID 485353; Potency, µM (top dose mostly 32.9 µM), for the others: at the highest dose activity, positive = growth rescue, actives largely listed as activators; hit rate 0.19% among 330,000; S. cerevisiae expressing SARS-CoV PLpro, growth rescue; calls by dose curve; further: potency means the concentration at half of the fitted maximal effect; 0% is about no effect; nearly all actives have a fitted effect of over 55% in size
LASV entry inh = blocks Lassa virus binding to or entry into cells; Lassa virus pseudotype entry inhibition, cell reporter; Potency, µM (titrated, usually from 37.9 µM), for inactives: at the highest dose activity change, negative = inhibition, actives largely listed as inhibitors; hit rate 1.2% among 300,000; AID 540256; calls by dose curve; tested in HEK293 cells; further: potency means the concentration at half of the fitted maximal effect; on the % scale 0 is the no-effect control and ±100 the full control effect; nearly all actives have a fitted effect of over 50% in size
FMDV antiviral = antivirals against foot and mouth disease virus | AID 1159524 | FMDV antiviral cell-based qHTS | hit rate 1.2% among 410,000 | Potency, µM (top dose mostly 57.9 µM), for the others: top-dose activity change, negative = inhibition, usual class: inhibitors; calls by dose curve; tested in HEK293T cells; further: read-out not given here; potency means the concentration at half of the fitted maximal effect; on the % scale 0 is the no-effect control and ±100 the full control effect; nearly all actives have a fitted effect of over 45% in size
HCMV inh = inhibitors of human cytomegalovirus; HFF cells, HCMV-luciferase reporter, 72 h; stronger effect = lower value; activity change, negative = inhibition, % at 57.5 µM; hit rate 4.5% among 410,000; in the data active means activity change below about -60%; inconclusive means no clear call, values can overlap the other calls; inactive means above about -39%; further: on the % scale 0 is the no-effect control and ±100 the full control effect
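Inhibition of viral replication was scored as loss of reporter luminescence in HFFs infected with HCMV-luciferase (MOI 1 PFU/cell) for 72 h; compounds tested at 2 doses, normalized to buffer and Salinomycin controls.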
Marburg entry inh = inhibitors of Marburg virus binding or cell entry | Potency, µM (series often up to 37.8 µM), for the others: at the highest dose activity change, negative = inhibition, usual class: inhibitors | Marburg virus pseudotyped entry inhibition, cell reporter | hit rate 1.8% among 300,000; calls by dose curve; tested in HEK293 cells; further: potency means the concentration at half of the fitted maximal effect; on the % scale 0 is the no-effect control and ±100 the full control effect
The depositor's hits bear a star; ? = inconclusive; / = no result shown; ! = repeats disagree; [ ] = another dose, or the depositor's remark.

SMILES | HCV inhibitor | SARS PLpro yeast | LASV entry inh | FMDV antiviral | HCMV inh | Marburg entry inh
CC(=O)c1ccc(C(=O)Nc2ccc3c(c2)C(=O)NC3=O)cc1 | 8% | 10% | / | -18% | ? | /
O=C(Nc1ccc(CN2CCOCC2)cc1)c1cc2ccccn2n1 | 2% | 13% | 6.5µM* | -66% | 70 | ?
CC(NC(=O)c1cc(COc2ccccc2)on1)c1nccs1 (centres undefined) | 0% | 1% | ? | 13% | 0 | ?
CC1(C)C(c2ccccc2)=NC(c2ccc(Br)cc2)N1O (centres undefined) | 14% | 2% | 12% | 4µM* | -19 | ?
COC(=O)c1ccc(CNC(=O)COC(=O)COc2ccc(OC)cc2)cc1 | 11% | 2% | 4% | 0% | -23 | ?
COc1cccc(-c2nn(C)c3sc(C(=O)Nc4ccc5c(c4)OCCO5)cc23)c1 | 3.2µM* | -1% | -7% | 26% | / | 0%
COc1ccc(-c2nn(C)c3sc(C(=O)Nc4cccc(F)c4)cc23)cc1OC | / | / | ? | ? | -85* | /
O=C(Nc1c2c(nn1-c1ccc(Cl)cc1)CS(=O)(=O)C2)c1ccc(Br)cc1 | / | / | ? | ? | -76* | /
CCCCC(CC)C(=O)Nc1ncc([N+](=O)[O-])s1 (centres undefined) | ? | 0% | ? | ? | -74* | ?
c1ccc2c[n+](CCCCCCCCCC[n+]3ccc4ccccc4c3)ccc2c1 | / | / | / | / | -81* | /
Brc1ccc2c(c1)C(OC1CN3CCC1CC3)c1ccccc1CS2 (centres undefined) | 32µM* | 7% | ? | -11% | -27 | 4µM*
COc1ccc(Nc2nc(N)nc(CSC(=S)N3CCCCC3C)n2)cc1 (centres undefined) | ? | 13% | 7.1µM* | -25% | -63* | ?
O=C1c2cc(F)ccc2-n2c1nc1ccccc1c2=O | 2.5µM* | -3% | ? | ? | -83* | ?
Cc1cc(C(=O)N/N=C/c2cc(Br)ccc2OC(=O)c2ccccc2)n[nH]1 | ? | 4% | ? | -8% | 103 | 10µM*
Cn1c(=O)c2c(nc(Br)n2Cc2ccc3ccccc3c2)n(C)c1=O | ? | 10% | -18% | 14µM* | -14 | -19%
CC(=O)N(Cc1cc2ccccc2[nH]c1=O)c1ccc(C)cc1 | 3% | -3% | / | -18% | 22 | /
CCCOc1ccccc1/C=C1\SC(N)=NC1=O | 13% | ? | 4%[46.1 µM] | -10% | -64* | 20%[46.1 µM]
COc1ccccc1-c1oc2ccccc2c1C#CCO | -2% | -5% | / | -9% | -16 | /
C[n+]1ccn(CC(=O)c2ccc(Br)cc2)c1 | 0% | 5% | 10% | -12% | ? | -3%
O=C(c1ccco1)N1CCN(C(=O)c2ccc(COc3ccc4c(c3)CCC4)o2)CC1 | ? | 0% | 14µM* | ? | -16 | ?
Cc1ccccc1-c1nnc(C2CCN(S(=O)(=O)c3ccc(Cl)cc3)CC2)o1 | / | / | 21%[46.1 µM] | -18% | -104* | 15%[46.1 µM]
CCC(NC(=O)C1C2C=CC(C2)C1C(=O)O)c1ccc(C)cc1 (centres undefined) | 11% | 6% | ? | 8% | 34 | 1%
CCCCN(C)C(=O)C1CCCN(c2ncnc3onc(C)c23)C1 (centres undefined) | / | / | 0%[46.1 µM] | ? | -36 | /
CCCCn1c(=N)n(CC(=O)c2ccc([N+](=O)[O-])cc2)c2ccccc21 | / | -1% | / | / | -104* | /
Cc1cc(C(=O)N/N=C/c2c(C)nn(-c3ccccc3)c2C)n[nH]1 | -10% | 0% | -17%[46.1 µM] | 7% | 13 | 5%[46.1 µM]
SMILES | HCV inhibitor | SARS PLpro yeast | LASV entry inh | FMDV antiviral | HCMV inh | Marburg entry inh
CCOC(=O)c1cc2[nH]c3ccccc3c2[n+](-c2ccc([N+](=O)[O-])cc2)c1N | 11% | 0% | -9% | ? | -91* | ?
CN(C)S(=O)(=O)c1ccc2c(c1)C(=NO)c1cc(S(=O)(=O)N(C)C)ccc1-2 | -21% | 1% | 0% | 3% | -64* | -2%[46.1 µM]
CCc1cccc2c(C(=O)C(F)(F)F)cn(CC(=O)N3CCOCC3)c12 | 5% | 0% | / | -1% | 21 | /
Cc1ccc(NC(=O)COc2cccnc2[N+](=O)[O-])cc1S(=O)(=O)N1CCCCC1 | ? | -24% | ? | 40µM* | -35 | ?
CN(C)c1ccc(C2Nc3ccccc3C(=O)N2CCCN2CCOCC2)cc1 (centres undefined) | 7% | -1% | / | 2.8µM* | 9 | /
CN(NC(=O)c1cccc(Cl)c1)c1nc(-c2ccccc2)nnc1C(F)(F)F | -27% | 0% | ? | ? | -5 | -20%[46.1 µM]
Cc1ccc(S(=O)(=O)c2c(C)nn(C(C)(C)C)c2OC(=O)c2cccs2)cc1 | ? | -15% | 13µM* | ? | -25 | ?
COc1ccc(C)cc1NC(=O)CSc1nc(=O)n(Cc2ccco2)c2c1CCC2 | / | / | 7%[46.1 µM] | ? | -2 | /
COc1cccc(/C=C(\C#N)C(=O)Nc2ccc(NC(C)=O)cc2)c1OC | / | / | ? | 8% | 39 | /
Nc1ccc(S(=O)(=O)O)cn1 | ? | 1% | ? | -24% | -69*! | ?
COc1ccccc1N(C)S(=O)(=O)c1ccc(C(=O)Nc2nc(C)c(C(C)=O)s2)cc1 | 2% | 0% | / | ? | -1 | /
CN(C)c1ccc(C2NC(=O)c3ccccc3N2)cc1 (centres undefined) | ? | -1% | ? | 21% | 12 | 10µM*
COc1ccc(C(=O)Nc2ccc(SC(F)F)cc2)cc1 | ? | -2% | 15% | 10% | 42 | ?
COc1cc2[nH]c(=O)n(CCCC(=O)N3CCN(c4cccc(C(F)(F)F)c4)CC3)c(=O)c2cc1OC | / | / | -22%[46.1 µM] | ? | -7 | -16%[46.1 µM]
COc1ccc(Nc2c(-c3ccsc3)nc3nc(C)cc(C)n23)cc1 | / | / | -17%[46.1 µM] | -1% | 8 | -5%[46.1 µM]
COc1cccc(-c2sc3ccccc3c2-c2ccc(OCCN(C)C)cc2)c1 | 11µM* | -6% | / | ? | -40 | /
Cn1ncc(N=Cc2c(O)ccc3ccccc23)c1C(=O)Nc1cccc(Cl)c1 | ? | 0% | ? | -19% | -10 | 18µM*
Cc1nn(-c2ccccc2)c(C)c1/C=N/NC(=O)c1ccccc1O | 29% | -6% | 9% | -6% | 33 | -2%
Cc1ccc(C)c(CNC(=O)c2cnc3sc(N4CCCC4)nn3c2=O)c1 | / | / | / | -17% | 1 | -1%[46.1 µM]
CC(C)(C)c1ccc(OCc2ccc(C(=O)NCc3cccnc3)o2)cc1 | -7% | 0% | / | -13% | 54 | /
N#C/C(=C(/O)COC(=O)CSc1ccc2ccccc2c1)c1nc2ccccc2[nH]1 | 7% | ? | 4% | -23% | -102* | ?
COc1ccc(-c2nnc(C3CCN(C(=O)c4ccccc4F)CC3)o2)cc1 | / | / | 10%[46.1 µM] | ? | -105* | 11%[46.1 µM]
Nc1nc(=S)c2ncn([C@@H]3O[C@H](CO)[C@@H](O)[C@H]3O)c2[nH]1 | 2.2µM* | / | / | -30% | -89* | /
O=C1C(Cc2ccccc2)Nc2ncnc(N3CCOCC3)c2N1Cc1ccccc1 (centres undefined) | -6% | -9% | / | 0% | -101*! | /

High-throughput results from PubChem BioAssay.
